Compounds with a hit are over-represented: about 10% of the library has one in this group of screens.
Lmaj promast: Leishmania major promastigote growth inhibition. actives 9% (n = 200,000). inhibition, % at 10 µM. Leishmania major promastigotes, resazurin fluorescence viability; in the data active = inhibition above about 50%;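 also: promastigotes grown with compound for 44 hours at 28 °C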
Insulin prom inh: TRM-6 insulin promoter activity inhibition; TRM-6 cells (human fetal islet line), insulin promoter-eGFP reporter, imaging; reporter expression induced with tamoxifen; AID 1273; inhibition, % at 2 µM; actives 0.9% (n = 130,000);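 active = inhibition above the mean plus 3 SD, with well images judged a real hit on visual review, cut at about 60% in these data, passing the limit was not always enough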
HCT116 bCat-KO: beta-catenin-lacking colon tumor cell growth suppression; HCT116 beta-catenin knockout viability, CellTiter-Glo, 60 h; active compounds read low; viability, % at 10 µM; actives 1.5% (n = 140,000); AID 818;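 active = viability at or under a set limit, the compound median less 4 SD, cut at about 6% in these data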;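 also: 0% = Hyamine 1622 control at 20 µM and 100% = untreated cell control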
p97 ATPase inh: human p97 ATPase inhibition. recombinant p97 ATPase, Kinase-Glo ATP luminescence, 3 h. inhibition, % at 8 µM. AID 1481. P55072. actives 0.42% (n = 220,000); in the data active = inhibition above about 15%;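 also: 0% = DMSO vehicle and 100% = wells lacking enzyme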
Target sequence (P55072 whole entry, looked up): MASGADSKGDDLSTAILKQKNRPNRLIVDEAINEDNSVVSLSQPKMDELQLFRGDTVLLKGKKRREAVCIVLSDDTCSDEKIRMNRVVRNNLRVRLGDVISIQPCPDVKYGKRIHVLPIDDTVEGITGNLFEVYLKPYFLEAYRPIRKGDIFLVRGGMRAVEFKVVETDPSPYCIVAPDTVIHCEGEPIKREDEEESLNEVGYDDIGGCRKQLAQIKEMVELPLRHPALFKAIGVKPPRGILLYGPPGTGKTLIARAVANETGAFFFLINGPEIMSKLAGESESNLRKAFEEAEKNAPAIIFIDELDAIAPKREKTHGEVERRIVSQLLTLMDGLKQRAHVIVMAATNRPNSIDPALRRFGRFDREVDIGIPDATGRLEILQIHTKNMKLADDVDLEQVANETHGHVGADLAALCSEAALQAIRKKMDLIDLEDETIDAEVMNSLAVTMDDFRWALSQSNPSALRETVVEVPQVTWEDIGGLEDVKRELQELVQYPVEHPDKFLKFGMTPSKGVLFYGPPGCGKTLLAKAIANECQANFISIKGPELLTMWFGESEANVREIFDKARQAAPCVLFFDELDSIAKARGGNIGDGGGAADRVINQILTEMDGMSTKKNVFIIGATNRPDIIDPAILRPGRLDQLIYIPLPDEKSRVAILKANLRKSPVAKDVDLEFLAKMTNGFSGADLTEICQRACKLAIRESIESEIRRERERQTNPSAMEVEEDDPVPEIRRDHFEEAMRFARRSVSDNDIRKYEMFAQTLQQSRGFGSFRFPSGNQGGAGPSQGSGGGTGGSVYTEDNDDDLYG
HCT116 PTEN-null: PTEN-deleted cell growth suppression; HCT116 PTEN-null viability, CellTiter-Glo, 60 h; active compounds read low; viability, % at 10 µM; actives 1.2% (n = 140,000); AID 827;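 active = viability at or below a set limit, 4 SD under the median of all tested compounds, cut at about 3.7% in these data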;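 also: PTEN knockout HCT116 line with beta catenin targeted HCT116 as companion control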
ROMK mod: modulates human ROMK potassium channel activity; P48048; Tet-inducible ROMK, thallium flux fluorescence; actives lie on both sides; B-score at 10 µM; actives 2% (n = 130,000);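 active = signal ratio slope over the read window, or its plate-corrected B-score, at least 3 SD from the plate mean, either direction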;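 also: B-score of the F/F0 ratio slope over 7 to 12 s after thallium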
An asterisk follows results filed as active; / = no result given.

SMILES | Lmaj promast | Insulin prom inh | HCT116 bCat-KO | p97 ATPase inh | HCT116 PTEN-null | ROMK mod
Cc1ccc(CN2C(=O)CCC2C(=O)NCCN(CC(C)C)CC(C)C)cc1 (centres undefined) | 1.4 | / | 82.2 | -4.8 | 85.4 | /
COc1ccc(Cl)cc1C(=O)Nc1ccc(NC(=O)C(C)C)cc1 | -2.9 | / | / | -2.1 | / | 0.993
CN(C)CCNC(=O)Cc1c(C(=O)O)n(C)c2ccccc12 | 93.9* | 29.2 | / | 0.1 | / | /
COc1cccc(-n2c(CN3CCN(c4ccccn4)CC3)nc3ccc([N+](=O)[O-])cc3c2=O)c1 | 16.4 | / | / | 2.5 | / | 0.565
CCOc1cc(CNc2ccc3c(c2)OCCO3)cc(Br)c1OCC(N)=O | 10.2 | / | 54.0 | 4.7 | 55.2 | /
CCCCN(CC)CCCNC(=O)C1CCN(c2ncnc3c2sc2cccc(F)c23)CC1 | 100.1* | -7.1 | / | 1.0 | / | /
OCC1(Cc2ccc(Cl)cc2)CCN(CC2CC=CCC2)CC1 (centres undefined) | 87.4* | / | / | -2.3 | / | -1.56
Cc1ccccc1C(=O)Nc1cccc(NC(=O)c2ccc(-c3ccc(Br)cc3)o2)c1 | 15.4 | / | 3.7* | -0.7 | 5.2 | -0.00718
CN(C)CC/C=C1/c2cc(F)ccc2CSc2ccc(F)cc21 | 98.8* | 18.2 | 28.0 | 1.8 | 28.7 | -3.17
C/C(=N\NC(=O)c1cccc(S(=O)(=O)N2CCCCC2)c1)c1ccc(C)o1 | 82.0* | 26.7 | / | 3.5 | / | 0.705
Cc1ccc(/C=C(\C#N)C(=O)N2CCCC2)c(C)c1 | 31.1 | -70.4 | / | 3.8 | / | -1.83
Cc1ccc(/C=N/N2C(=S)SC(C)(C)C2N(O)C(=O)Nc2ccc([N+](=O)[O-])cc2)cc1 (centres undefined) | 41.0 | -18.4 | 3.7* | 3.5 | 8.7 | /
CCN(CC)C(=O)C(=O)c1cccn1-c1ccccc1C#N | -1.5 | 100.0* | 111.8 | 1.1 | 104.7 | 0.222
Cc1nc(-c2ccccc2)sc1-c1nc(-c2cccs2)ncc1S(=O)(=O)c1ccccc1 | 6.2 | / | 79.8 | 4.5 | 98.9 | -0.0394
O=C(N/N=C/c1ccc(-c2cccc(C(F)(F)F)c2)o1)c1ccccc1Br | 9.2 | 20.0 | 97.5 | -10.2 | 82.1 | /
O=c1c2c(nc3c(-c4ccc(Cl)cc4)c[nH]n13)CCCC2 | 100.2* | -17.6 | 12.2 | -3.2 | 14.3 | 1.39
Oc1c(Cl)cc(Cl)cc1C=Nc1ccc(Br)cc1 | -5.7 | -15.8 | 38.3 | 4.6 | 63.5 | /
COc1ccc(S(=O)(=O)N(C)CC(=O)NC2CC2)cc1 | -4.9 | -32.3 | 95.2 | 2.5 | 83.8 | -0.0334
COc1ccccc1OCC(=O)/C=C1/N(C)c2ccccc2C1(C)C | 56.7* | / | / | 0.2 | / | 0.534
Cc1ccc(S(=O)(=O)N/N=C/c2ccc(C(=O)O)cc2)cc1 | -0.9 | 6.7 | 84.8 | 3.4 | 98.0 | /
Nc1nc(-c2ccccn2)nc(N)c1Cc1ccc(Cl)cc1Cl | 100.6* | -42.9 | / | -0.1 | / | 0.0191
COc1ccc(C[C@H]2CN3C(=NC[C@@H]3C(C)C)N2C[C@H](C)NC(=O)c2ccc(C)c(Br)c2)cc1 | 67.7* | / | / | 5.2 | / | /
O=C1CCCc2c1sc1nc3n(c(=O)c21)CCCCC3 | 1.8 | -342.9 | 106.8 | 1.5 | 97.8 | /
CCS(=O)(=O)N1CCC(C(=O)N2CCN(Cc3ccccc3)CC2)CC1 | 0.4 | -28.6 | / | 2.8 | / | -0.332
Cc1ccc(OCC(=O)Nc2ccc(C)c(S(=O)(=O)N3CCCCCC3)c2)c([N+](=O)[O-])n1 | 63.5* | -36.4 | / | -3.0 | / | 2.23
SMILES | Lmaj promast | Insulin prom inh | HCT116 bCat-KO | p97 ATPase inh | HCT116 PTEN-null | ROMK mod
Cc1cccc(OCCC(=O)NCC(=O)Nc2cccc(C)c2C)c1 | 60.9* | -77.8 | 91.0 | -5.7 | 91.1 | /
Cc1ccsc1/C=C/c1ccc2cccc(O)c2n1 | 98.2* | 3.5 | 5.0* | 1.5 | 4.1 | 0.376
CC(=O)N(CC(C)(C)CC=C(C)C)c1ccccc1 | -5.9 | 65.2* | 78.5 | 2.2 | 86.1 | -0.329
Cc1c(NC(=O)CN2CCN(c3cccc(Cl)c3)CC2)c(=O)n(-c2ccccc2)n1C | -7.0 | -77.8 | / | -0.3 | / | -0.378
Cc1ccc(C(=O)N/N=C(\CC(C)C)c2ccccc2)cc1 | -3.5 | -14.3 | 87.2 | 1.3 | 87.7 | -1.15
Cc1cc(N/N=C/c2ccc(F)cc2)nc(-n2nc(C)cc2C)n1 | / | / | / | -3.9 | / | /
CC(=N[C@@H]1CCCC[C@H]1N=C(C)c1ccccc1O)c1ccccc1O | -4.2 | 31.2 | 90.3 | 3.1 | 102.1 | 0.316
COc1ccc(CN(C2CCCC2)S(=O)(=O)c2ccc(-n3cnnn3)cc2)cc1 | 12.1 | 82.8* | 83.2 | -2.2 | 94.6 | -0.556
Cc1cccn2c(=O)c3cc(C(=O)N(C)C)n(C)c3nc12 | 87.4* | / | 74.1 | 3.7 | 78.5 | 0.57
O=C(NCCCl)C1Cc2c(ccc3ccccc23)O1 (centres undefined) | -4.9 | -2.9 | / | -3.1 | / | -0.876
Cc1ccc(Nc2nc(CSc3nnc(-c4ccc(F)cc4)n3C)cs2)cc1 | 80.7* | -39.5 | 75.4 | -2.6 | 69.7 | -1.23
CN1CCN(C(=O)NC2CCCN2S(=O)(=O)c2ccc(Cl)cc2)CC1 (centres undefined) | -0.5 | 42.1 | 91.5 | -4.0 | 104.3 | 1.11
CCN(CC)CCNC(=O)C1c2cc(OC)c(OC)cc2C(=O)N(C)C1c1cccs1 (centres undefined) | -4.6 | 53.3 | / | 0.5 | / | -0.00449
CCCc1cc(C(F)(F)F)c(C#N)c(=O)[nH]1 | -4.7 | 67.9* | 97.8 | 2.1 | 101.0 | 1.48
CCN(CC)CCOC(=O)c1c(C)oc2ccc(OC)cc12 | 100.3* | / | 85.6 | 4.7 | 94.7 | -0.406
Cn1cccc1/C=C1\SC(=S)N(NC(=O)c2cccc(Cl)c2)C1=O | -9.0 | -12.0 | 104.7 | 4.4 | 100.9 | 0.601
COc1cccc(-c2nn(C)c3sc(C(=O)NCc4ccc(C)o4)cc23)c1 | 26.3 | 62.5* | 65.9 | 7.0 | 58.0 | /
CCN(CC)c1ccc(C(=O)N/N=C(\C)c2ccc(O)cc2)cc1 | 29.1 | -37.2 | 70.0 | 2.9 | 77.0 | -0.206
CCNc1nc(N)nc(-c2cc(Cl)ccc2O)n1 | 17.5 | 61.5* | 5.2* | -3.3 | 6.5 | 1.1
CCn1c(C)nc2cc(C(=O)N/N=C(\C)c3ccccc3O)ccc21 | -6.0 | / | / | -2.8 | / | 1.05
C=C(C)Cn1c(N2CCC(Cc3ccccc3)CC2)nc2c1c(=O)[nH]c(=O)n2C | 77.7* | 7.1 | 65.5 | -2.0 | 60.8 | /
CCOC(=O)c1c(C)[nH]c(C)c1C(=O)COC(=O)/C=C/c1cccc(C(F)(F)F)c1 | 59.4* | 13.7 | 82.5 | 3.5 | 93.2 | -0.178
COc1ccc(NC(=O)c2ccccc2NS(=O)(=O)c2ccc(C)cc2)c([N+](=O)[O-])c1 | 0.2 | 0.0 | 95.4 | 4.5 | 83.8 | -0.00798
O=C(Nc1ccc(N2CCOCC2)cc1)c1cccc(S(=O)(=O)N2CCCCC2)c1 | 97.9* | -8.1 | 94.2 | -4.2 | 100.3 | 0.397
Cc1cc(N/N=C/c2ccccc2)nc(NCc2ccccc2)n1 | 87.7* | / | 52.3 | 1.4 | 49.6 | /

Bioassay records (PubChem BioAssay)
